Source: PubChem BioAssay (NCATS)
“And” between values parts separate entries of the source, which are not always exact repeats. Identical values can stand only once. Results filed as inconclusive are left out. The source made the active and inactive calls. The call rests on the fitted dose curve; in most records, active means well fitted activation curve with a large enough effect; inconclusive means small, poorly fitted or top-dose-only effect; inactive means no such curve, though single readings can be large or run the other way.

These compounds were tested against Cellular tumor antigen p53 (Homo sapiens) (UniProt P04637) (assay: Primary qHTS for small molecule compounds that upregulate eGFP-tagged delta133p53alpha (in N-terminal) cells. (AID 2060322; further: nearly all actives have a fitted effect of over 75% in size;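 on activation: cells pre-induced with doxycycline then dosed without doxycycline; series mostly up to about 56 µM; 0% = DMSO vehicle and 100% = reference activator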)). Conditions: NCI-H358 eGFP-delta133p53alpha fluorescence, 24 h; activation: hits give high values.
Chain of Cellular tumor antigen p53 (Homo sapiens) (P04637 whole entry, looked up): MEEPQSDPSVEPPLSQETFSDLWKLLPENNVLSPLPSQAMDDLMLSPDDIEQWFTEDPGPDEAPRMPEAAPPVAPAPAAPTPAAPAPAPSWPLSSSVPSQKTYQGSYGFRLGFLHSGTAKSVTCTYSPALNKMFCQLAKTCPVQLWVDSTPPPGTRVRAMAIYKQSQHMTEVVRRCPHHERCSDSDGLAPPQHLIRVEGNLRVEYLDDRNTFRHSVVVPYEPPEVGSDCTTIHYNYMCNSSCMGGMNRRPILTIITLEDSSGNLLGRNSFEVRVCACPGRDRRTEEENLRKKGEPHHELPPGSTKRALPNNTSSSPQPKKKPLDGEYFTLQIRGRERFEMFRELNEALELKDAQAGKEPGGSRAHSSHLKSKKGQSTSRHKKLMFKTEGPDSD
In short: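 NCI-H358 cells pre-induced 24 h with 10 ng/ml doxycycline for eGFP-delta133p53alpha, plated dox-free and exposed 24 h at 37C to titrated compounds. Fixed, Hoechst-stained; gated GFP peak intensity by laser scanning cytometry, normalized to DMSO (0%) and 57.5 uM 5-azacytidine (100%).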
Potency means the concentration at half of the fitted maximal effect.

Row | Structure (SMILES) | activation | Potency
1 | NCCCP(=O)(O)O | -25.8% (inactive) | –
2 | COc1ccc(OC)c(C(O)C(C)N)c1 (centres undefined) | 15.6% (inactive) | –
3 | Cc1o[nH]c(=O)c1CC(N)C(=O)O (centres undefined) | 16.8% (inactive) | –
4 | N#CC(C#N)=Cc1ccc(O)c(O)c1 | 23.2% (inactive) and -8.42% (inactive) | –
5 | CC[C@@]1(O)C(=O)OCc2c1cc1n(c2=O)Cc2cc3ccccc3nc2-1 | – | 1.09 µM (active)
6 | CN(N=O)c1ccc(O)c(O)c1 | -30.1% (inactive) | –
7 | C#CCN[C@H](C)Cc1ccccc1 | 4.01% (inactive) | –
8 | CCCN1CCc2cccc3c2[C@H]1Cc1ccc(O)c(O)c1-3 | -13.3% (inactive) | –
9 | CCCN(CCC)CCc1ccc(O)c(O)c1 | -0.248% (inactive) | –
10 | CN(N=O)c1cc(O)ccc1O | -33.2% (inactive) | –
11 | O=C(O)Cc1cnc[nH]1 | -6.89% (inactive) | –
12 | NC(=NCCC[C@H](N)C(=O)O)N[N+](=O)[O-] | -32.4% (inactive) | –
13 | CC(=O)[C@H]1CC[C@H]2[C@@H]3CC[C@H]4C[C@H](O)CC[C@]4(C)[C@H]3C(=O)C[C@]12C | -36.8% (inactive) and -33% (inactive) | –
14 | O=C(NC1CN2CCC1CC2)c1cc2ccoc2cn1 (centres undefined) | -11.8% (inactive) | –
15 | CN1CC[C@@]2(C)c3cc(OC(=O)Nc4ccccc4)ccc3N(C)[C@@H]12 | 26.7% (inactive) | –
16 | Cc1ncc(CNC(=O)N(CCCl)N=O)c(N)n1 | 6.21% (inactive) and -40.8% (inactive) | –
17 | NCCc1ccc(S(=O)(=O)F)cc1 | -21.4% (inactive) | –
18 | CN1CC[C@@]2(C)c3cc(O)ccc3N(C)C12 (some centres undefined) | -31.1% (inactive) | –
19 | c1ccc(C2(c3ccccc3)CC2C2=NCCN2)cc1 (centres undefined) | -13.2% (inactive) | –
20 | CCn1cnc2c(Nc3cccc(Cl)c3)nc(N[C@@H]3CCCC[C@@H]3N)nc21 | – | 6.01 µM (active)

Row | Structure (SMILES) | activation | Potency
21 | O=[N+]([O-])c1cc(O)c(O)c([N+](=O)[O-])c1 | -0.323% (inactive) | –
22 | CCCN1CCc2cc(O)cc3c2[C@H]1Cc1ccc(O)c(O)c1-3 | 23.3% (inactive) | –
23 | S=C(NC1CCCCC1)N1CCC(c2cnc[nH]2)CC1 | 5.67% (inactive) and -16.8% (inactive) | –
24 | COc1ccc(C(CN(C)C)C2(O)CCCCC2)cc1 (centres undefined) | -16.7% (inactive) and -7.09% (inactive) and -5.45% (inactive) | –
25 | C[N+]1(C)C2CCC1CC(OC(=O)c1c[nH]c3ccccc13)C2 (centres undefined) | -13.4% (inactive) | –
26 | CN1CCC(c2c[nH]c3ccc(O)cc23)CC1 | -20.9% (inactive) | –
27 | COc1ccc2[nH]cc(CCN)c2c1 | -19.1% (inactive) | –
28 | [Cl-].[Cl][Pt].[NH2-].[NH2-].c1ccncc1 | -12% (inactive) | –
29 | CC1(C(=O)O)C2CCC(O2)C1(C)C(=O)O (centres undefined) | -33.6% (inactive) | –
30 | c1ccc2cc(CC3=NCCN3)ccc2c1 | -13.6% (inactive) | –
31 | CC(O)(CS(=O)(=O)c1ccc(F)cc1)C(=O)Nc1ccc(C#N)c(C(F)(F)F)c1 (centres undefined) | -7.17% (inactive) and -30.6% (inactive) and 1.43% (inactive) | –
32 | C[C@@H]1O[C@H](C[N+](C)(C)C)C[C@H]1O | -7.38% (inactive) | –
33 | C[N+]1(C)CCN(c2ccccc2)CC1 | -0.912% (inactive) | –
34 | COc1ccc2c(c1O)-c1cccc3c1[C@@H](C2)N(C)CC3 | -2.98% (inactive) | –
35 | CN1CCc2cc(O)cc3c2[C@H]1Cc1ccc(O)c(O)c1-3 | -32.2% (inactive) | –
36 | CP(=O)(O)C1=CCNCC1 | -37.6% (inactive) | –
37 | C[N+](C)(C)CC#CCOC(=O)Nc1cccc(Cl)c1 | 13.3% (inactive) | –
38 | COc1ccccc1N1CCNCC1 | -15.9% (inactive) and 0.526% (inactive) | –
39 | Oc1ccc2c3c1O[C@H]1c4[nH]c5ccccc5c4C[C@@]4(O)C(C2)N(CC2CC2)CCC314 (some centres undefined) | -38.9% (inactive) | –
